In ChEMBL document CHEMBL3988442, “University of Dundee, Small-Polar-MMV Screening Library” (2021):

How the values were obtained:
[1] = target: T1, Aspartate--tRNA(Asp/Asn) ligase (Mycobacterium tuberculosis (strain ATCC 25618 / H37Rv)) (UniProt P9WFW3); assay: Assay for Asp RNA synthetase-1 from Mycobacterium tuberculosis; format: functional; design: scale not given: direction of the effect not stated beside the values; details: 30 µM; note: in the data most compounds retested in dose-response had high values
T1 sequence (whole entry): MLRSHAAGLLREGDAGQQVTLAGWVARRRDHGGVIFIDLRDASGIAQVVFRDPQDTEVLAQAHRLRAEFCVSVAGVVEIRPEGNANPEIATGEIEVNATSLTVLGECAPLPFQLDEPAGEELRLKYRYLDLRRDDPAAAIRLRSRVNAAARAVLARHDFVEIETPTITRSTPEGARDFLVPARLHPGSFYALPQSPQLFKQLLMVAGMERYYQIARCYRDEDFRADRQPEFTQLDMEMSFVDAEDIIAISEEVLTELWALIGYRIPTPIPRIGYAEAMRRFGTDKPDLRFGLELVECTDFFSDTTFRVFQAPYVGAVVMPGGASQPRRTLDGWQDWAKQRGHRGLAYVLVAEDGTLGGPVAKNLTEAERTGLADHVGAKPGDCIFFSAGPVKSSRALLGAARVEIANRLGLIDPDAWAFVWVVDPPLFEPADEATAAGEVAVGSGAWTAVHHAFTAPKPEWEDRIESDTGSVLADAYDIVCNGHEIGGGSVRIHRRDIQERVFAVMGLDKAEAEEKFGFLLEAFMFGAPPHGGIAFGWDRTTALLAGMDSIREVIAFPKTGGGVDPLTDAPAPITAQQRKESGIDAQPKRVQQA

[2] = target: Shiga toxin 2 (Escherichia coli O157:H7) (UniProt P09385+P09386); assay: E. coli 0.157:H7 Shiga Toxin SOP - stx2 screening assay; format: functional; design: scale not given: direction of the effect not stated beside the values; details: 30 µM

Compound | Percent Effect [1] [%] | Percent Effect [2] [%]
CO[C@@H]1CCN(C(=O)c2ccccn2)[C@H]1Cc1ccccc1 | 3.21 | 4.36
CCn1cnnc1CNC(=O)c1ccc(Cl)cc1F | 1.24 | -53.7
COc1ccc(CN(C)C(=O)CCC(=O)c2cccs2)c(OC)c1OC | 1 | 0.732
c1coc(-c2noc(CN3CCC(c4ccn[nH]4)CC3)n2)c1 | 0.546 | 0.0749
COCCN1CCN(CCCS(C)(=O)=O)CC1C (centres undefined) | -5.8 | -23.7
Cc1noc(Cl)c1CCC(=O)N1CCCCC1Cn1cccn1 (centres undefined) | 1.35 | -6.37
CCC(=O)Nc1ccc2c(c1)CN(C(=O)c1ccco1)CC2 | -3.28 | -43.9
CCN1CCOC(CNCc2ccccn2)C1 (centres undefined) | 1.04 | 12.2
CC(C)=CCN(C)C1CCCN(Cc2noc(C)n2)C1 (centres undefined) | 3.23 | 25.2
Cc1nn(C)c(C)c1C1CCCN1Cc1nc(-c2ccco2)oc1C (centres undefined) | -1.54 | 22.6
CCCC(Nc1c(C#N)c(=O)n(C)c(=O)n1C)c1ccc(F)cc1F (centres undefined) | -3.88 | 4.48
OC[C@H]1CC[C@]2(CC1)CN(Cc1ccccn1)Cc1ccccc1O2 | 0.104 | 2.28
CCS(=O)(=O)N1C[C@H]2CCC[C@@]2(COc2ccccn2)C1 | 3.6 | 2.64
Cc1ccc(C(=O)N2CCCC(NC(=O)C(C)C)C2)c(O)c1 (centres undefined) | 7 | 7.56
CC(=O)N1CCCC(Cc2cncc(Br)c2)CC1 (centres undefined) | -0.223 | -11
CC1CN(c2ccc(CNC(=O)c3ccn(C)c(=O)c3)cn2)CCO1 (centres undefined) | -6.51 | -19.6
O=C(Nc1ccc(N2CCCC2)nc1)N1CCc2sccc2C1 | 0.155 | -146
